Measurements published in PubChem BioAssay AID1159580 (chemical genetic matrix, 2015).
Where “and” joins values, the source holds several entries; their conditions need not be identical. Equal entries are not always repeated. The campaign covered roughly 5,500 compounds. About 2,000 (36%) were called active. Inconclusive results (about 18%) are left out. Rule as the data show it: active = normalized growth mostly below about 0.91 (no sharp cut-off); inconclusive = no clear call, values can overlap the other calls; inactive = mostly above about 0.92. The list shows a part of the results.

Experiment: chemical genetic growth profiling, strain panel (AID 1159580);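 also: tested at 20 µM; growth read once vehicle control cultures reached saturation at 30 °C; 1 = growth at the plate median or of vehicle wells; lower values mean less growth of the strain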
Conditions: S. cerevisiae deletion strains, growth OD

Measured: normalized growth

CC12CCC(=O)C=C1CCC1C2[C@@H](O)CC2(C)C1CC[C@]2(O)C(=O)COP(=O)(O)O (stereo partly drawn)
inactive: locus YAL013W, strain DEP1, stronger effect = lower value 1.02 | locus YAL021C, strain ccr4, stronger effect = lower value 1 | locus YAL026C, strain drs2, stronger effect = lower value 0.999 | locus YAL030W, strain snc1, stronger effect = lower value 1.01 | locus YBL061C, strain skt5, stronger effect = lower value 0.998 | locus YBR009C, strain hhf1, stronger effect = lower value 0.994 | locus YBR021W, strain FUR4, stronger effect = lower value 1.02 | locus YBR023C, strain chs3, stronger effect = lower value 0.992 | locus YBR171W, strain sec66, stronger effect = lower value 1 | locus YBR229C, strain ROT2, stronger effect = lower value 1.01 | locus YBR231C, strain swc5, stronger effect = lower value 0.989 | locus YBR279W, strain paf1, stronger effect = lower value 1 | locus YCL011C, strain gbp2, stronger effect = lower value 0.991 | locus YCL016C, strain dcc1, stronger effect = lower value 0.973 | locus YCL029C, strain bik1, stronger effect = lower value 1.01 | locus YCL061C, strain MRC1, stronger effect = lower value 0.999 | locus YCL069W, strain vba3, stronger effect = lower value 1.01 | locus YCR088W, strain abp1, stronger effect = lower value 0.995 | locus YDL005C, strain med2, stronger effect = lower value 0.997 | locus YDL035C, strain GPR1, stronger effect = lower value 1.01 | locus YDL040C, strain nat1, stronger effect = lower value 1.01 | locus YDL074C, strain BRE1, stronger effect = lower value 1.02 | locus YDL101C, strain DUN1, stronger effect = lower value 1.01 | locus YDL185W, strain tfp1, stronger effect = lower value 1 | locus YDL192W, strain arf1, stronger effect = lower value 1.01 | locus YDR001C, strain nth1, stronger effect = lower value 0.996 | locus YDR069C, strain doa4, stronger effect = lower value 1.01 | locus YDR101C, strain arx1, stronger effect = lower value 1.03 | locus YDR137W, strain rgp1, stronger effect = lower value 0.992 | locus YDR150W, strain NUM1, stronger effect = lower value 1.02 | locus YDR159W, strain sac3, stronger effect = lower value 1 | locus YDR162C, strain NBP2, stronger effect = lower value 1.01 | locus YDR195W, strain ref2 0.992 | locus YDR297W, strain sur2, stronger effect = lower value 0.996 | locus YDR318W, strain mcm21, stronger effect = lower value 0.999 | locus YDR334W, strain swr1, stronger effect = lower value 0.998 | locus YDR335W, strain msn5, stronger effect = lower value 1.01 | locus YDR388W, stronger effect = lower value 1 | locus YDR392W, strain spt3, stronger effect = lower value 0.928 | locus YDR502C, strain sam2, stronger effect = lower value 1 | locus YEL003W, strain gim4, stronger effect = lower value 1 | locus YEL037C, strain rad23, stronger effect = lower value 1.01 | locus YEL061C, strain CIN8 (second series), stronger effect = lower value 1 | locus YEL061C, strain CIN8, stronger effect = lower value 1.02 | locus YER015W, strain faa2, stronger effect = lower value 1 | locus YER016W, strain bim1, stronger effect = lower value 1 | locus YER110C, stronger effect = lower value 1.01 | locus YER111C, strain swi4, stronger effect = lower value 1 | locus YER155C, strain BEM2 (second series), stronger effect = lower value 1.01 | locus YER155C, strain BEM2, stronger effect = lower value 1.01 | locus YER167W, strain BCK2, stronger effect = lower value 1.01 | locus YFR010W, strain ubp6, stronger effect = lower value 1.01 | locus YGL078C, strain dbp3, stronger effect = lower value 0.994 | locus YGL086W, strain mad1, stronger effect = lower value 1 | locus YGL167C, strain pmr1, stronger effect = lower value 0.996 | locus YGL173C, strain kem1, stronger effect = lower value 0.995 | locus YGL227W, strain vid30, stronger effect = lower value 0.996 | locus YGL240W, strain doc1, stronger effect = lower value 1.01 | locus YGL248W, strain PDE1, stronger effect = lower value 1 | locus YGL253W, strain hxk2, stronger effect = lower value 1.01 | locus YGR078C, strain PAC10, stronger effect = lower value 1.01 | locus YGR135W, strain pre9, stronger effect = lower value 0.997 | locus YGR229C, strain SMI1, stronger effect = lower value 1.02 | locus YGR252W, strain gcn5, stronger effect = lower value 0.958 | locus YHR013C, strain ard1, stronger effect = lower value 0.991 | locus YHR027C, strain rpn1, stronger effect = lower value 0.994 | locus YHR030C, strain SLT2, stronger effect = lower value 1.02 and 0.987 | locus YHR079C, strain IRE1 (second series), stronger effect = lower value 1 | locus YHR079C, strain IRE1, stronger effect = lower value 0.96 | locus YHR094C, strain hxt1, stronger effect = lower value 1.01 | locus YHR129C, strain ARP1, stronger effect = lower value 1.01 | locus YHR142W, strain chs7, stronger effect = lower value 0.993 | locus YHR200W, strain rpn10, stronger effect = lower value 1.01 | locus YIL066C, strain RNR3, stronger effect = lower value 1.02 | locus YIL073C, strain SPO22, stronger effect = lower value 1.01 | locus YIL125W, strain kgd1, stronger effect = lower value 0.985 | locus YIR030C, strain dcg1, stronger effect = lower value 1.01 | locus YJL092W, strain hpr5, stronger effect = lower value 1 | locus YJL095W, strain BCK1 (second series), stronger effect = lower value 0.995 | locus YJL095W, strain BCK1, stronger effect = lower value 1.01 and 0.981 | locus YJL115W, strain asf1, stronger effect = lower value 0.997 | locus YJL129C, strain trk1, stronger effect = lower value 1.01 | locus YJL134W, strain LCB3, stronger effect = lower value 1.01 | locus YJL154C, strain vps35, stronger effect = lower value 1 | locus YJL164C, strain tpk1, stronger effect = lower value 0.995 | locus YJL166W, strain qcr8, stronger effect = lower value 0.986 | locus YJL168C, strain set2, stronger effect = lower value 0.998 | locus YJL187C, strain SWE1 (second series), stronger effect = lower value 1.01 | locus YJL187C, strain SWE1, stronger effect = lower value 1 | locus YJR043C, strain POL32, stronger effect = lower value 1.02 | locus YJR066W, strain TOR1, stronger effect = lower value 0.917 | locus YKL009W, strain mrt4, stronger effect = lower value 1.01 | locus YKL068W, stronger effect = lower value 1.01 | locus YKL085W, strain MDH1 (second series), stronger effect = lower value 1 | locus YKL085W, strain MDH1, stronger effect = lower value 1 | locus YKL160W, strain elf1, stronger effect = lower value 0.985 | locus YKL190W, strain CNB1, stronger effect = lower value 1.02 | locus YKR001C, strain vps1, stronger effect = lower value 0.997 | locus YKR026C, strain gcn3, stronger effect = lower value 1.01 | locus YKR091W, strain srl3, stronger effect = lower value 1 | locus YLL001W, strain dnm1, stronger effect = lower value 0.982 | locus YLL026W, stronger effect = lower value 1 | locus YLL041C, strain sdh2, stronger effect = lower value 0.997 | locus YLR027C, strain aat2, stronger effect = lower value 1.01 | locus YLR039C, strain RIC1, stronger effect = lower value 0.976 | locus YLR058C, strain SHM2, stronger effect = lower value 1 | locus YLR102C, strain apc9, stronger effect = lower value 0.998 | locus YLR113W, strain HOG1, stronger effect = lower value 1 | locus YLR221C, strain rsa3, stronger effect = lower value 0.986 | locus YLR258W, strain gsy2, stronger effect = lower value 1.03 | locus YLR262C, strain YPT6 (second series), stronger effect = lower value 0.987 | locus YLR262C, strain YPT6, stronger effect = lower value 1.06 | locus YLR268W, strain sec22, stronger effect = lower value 0.993 | locus YLR320W, strain mms22, stronger effect = lower value 0.994 | locus YLR330W, strain CHS5, stronger effect = lower value 1.01 | locus YLR342W, strain FKS1 (second series), stronger effect = lower value 1 | locus YLR342W, strain FKS1, stronger effect = lower value 1 | locus YLR357W, strain rsc2, stronger effect = lower value 0.998 | locus YLR370C, strain arc18, stronger effect = lower value 1.01 | locus YLR371W, strain rom2, stronger effect = lower value 0.994 | locus YLR384C, strain iki3, stronger effect = lower value 0.995 | locus YLR418C, strain cdc73, stronger effect = lower value 0.982 | locus YML016C, strain PPZ1, stronger effect = lower value 1 | locus YML032C, strain rad52, stronger effect = lower value 0.991 | locus YML120C, strain ndi1, stronger effect = lower value 0.995 | locus YML124C, strain tub3, stronger effect = lower value 0.999 | locus YMR058W, strain fet3, stronger effect = lower value 0.998 | locus YMR078C, strain ctf18, stronger effect = lower value 1 | locus YMR125W, strain sto1, stronger effect = lower value 0.997 | locus YMR129W, stronger effect = lower value 1 | locus YMR205C, strain PFK2, stronger effect = lower value 0.983 | locus YMR223W, strain ubp8, stronger effect = lower value 0.993 | locus YMR231W, strain pep5, stronger effect = lower value 1 | locus YMR263W, strain SAP30, stronger effect = lower value 1.02 | locus YMR307W, strain GAS1, stronger effect = lower value 0.988 | locus YNL067W, strain RPL9B, stronger effect = lower value 1.02 | locus YNL071W, strain lat1, stronger effect = lower value 1 | locus YNL128W, strain TEP1, stronger effect = lower value 1.03 | locus YNL183C, strain NPR1, stronger effect = lower value 0.951 | locus YNL209W, strain ssb2, stronger effect = lower value 1 | locus YNL233W, strain BNI4, stronger effect = lower value 1.01 | locus YNL248C, strain rpa49, stronger effect = lower value 1.01 | locus YNL250W, strain rad50, stronger effect = lower value 1 | locus YNL271C, strain bni1, stronger effect = lower value 1 | locus YNL298W, strain CLA4, stronger effect = lower value 0.992 | locus YNL307C, strain MCK1, stronger effect = lower value 1 | locus YNL322C, strain KRE1 (second series), stronger effect = lower value 0.999 | locus YNR049C, strain mso1, stronger effect = lower value 0.995 | locus YNR052C, strain pop2, stronger effect = lower value 0.998 | locus YOL012C, strain htz1 0.651 | locus YOL147C, strain pex11, stronger effect = lower value 1.01 | locus YOR001W, strain rrp6, stronger effect = lower value 0.989 | locus YOR061W, strain CKA2, stronger effect = lower value 1 | locus YOR069W, strain VPS5, stronger effect = lower value 1.01 | locus YOR070C, strain gyp1, stronger effect = lower value 0.999 | locus YOR080W, strain dia2, stronger effect = lower value 0.999 | locus YOR083W, strain WHI5, stronger effect = lower value 0.993 | locus YOR106W, strain vam3, stronger effect = lower value 0.976 | locus YOR136W, strain idh2, stronger effect = lower value 0.995 | locus YOR144C, strain elg1, stronger effect = lower value 1 | locus YOR184W, strain ser1, stronger effect = lower value 0.992 | locus YOR231W, strain MKK1, stronger effect = lower value 0.981 | locus YOR265W, strain rbl2, stronger effect = lower value 1 | locus YOR270C, strain vph1, stronger effect = lower value 1.01 | locus YOR290C, strain snf2, stronger effect = lower value 0.914 | locus YOR316C, strain cot1, stronger effect = lower value 1.01 | locus YPL051W, strain arl3, stronger effect = lower value 0.986 | locus YPL055C, strain LGE1, stronger effect = lower value 1.01 | locus YPL078C, strain atp4, stronger effect = lower value 0.995 | locus YPL106C, strain sse1, stronger effect = lower value 0.969 | locus YPL240C, strain hsp82, stronger effect = lower value 0.991 | locus YPL241C, strain CIN2, stronger effect = lower value 1.01 | locus YPL256C, strain CLN2, stronger effect = lower value 0.957 | locus YPR119W, strain clb2, stronger effect = lower value 1 | locus YPR141C, strain kar3, stronger effect = lower value 1.01 | locus YPR163C, strain tif3, stronger effect = lower value 1.01 | locus YPR167C, strain met16, stronger effect = lower value 0.998 | strain wtn01, stronger effect = lower value 1
